Experimental data: ChEMBL document CHEMBL4513216, “Probing the Open Global Health Chemical Diversity Library for Multistage-Active Starting Points for Next-Generation Antimalarials” (ACS Infect Dis, 2020)
Among all 68,000 compounds or so, about 2,700 (4%) showed an effect of 50% or more. For the sample, strong results were picked, then their nearest neighbours and some compounds at random.

The molecules below were run on Plasmodium berghei (assay: Screen against P. berghei liver stage (PbLuc), transformed with Luciferase, at 2uM). Conditions: tested at 2 uM.
Type: functional, HepG2

Structure (SMILES)	INHIBITION [%]
CCC1CN(C(=O)COc2ccc(C(=O)NC3CC3)cc2)CCO1 (stereo unspecified)	32.93
Cc1cc(C)cc(C(=O)NCCCNc2ncccn2)c1	29.13
NC(=O)NC(=O)C(c1ccccc1)N1CCN(Cc2ccccc2)CC1 (stereo unspecified)	16.8
Cn1[nH]c(C2CCC2)c(-c2ccc3c(c2)OCO3)c1=N	14.06
Cn1cc(CN2CCN(CC3(c4ccccc4)CC3)CC2)cn1	27.03
CCN(Cc1nc2c(cnn2C)c(=O)[nH]1)Cc1ccco1	53.98
O=C(NCCNc1cnccn1)c1scnc1Cl	-6.71
CC(=O)N1CCOC2(CCN(C(=O)C3CC3)CC2)C1	-31.76
Cn1cc(-c2nc(CN3CCc4c(ncn4C)C3)cs2)cn1	14.06
Cc1nc(NCCSc2nnc(C)s2)c2cccnc2n1	21
CS(=O)(=O)CCCN(CCc1cccc(F)c1)C1CC1	7.36
C[C@]1(O)CCN(Cc2ncccc2F)C[C@@H]1Oc1ccccc1	51.99
COCC(=O)N1CC(=O)c2sc(Nc3ccc(F)cc3F)nc2C1	-0.83
CC(C)c1cccc(N2CCCC3(CCC(=O)N(C4CC4)C3)C2)n1 (stereo unspecified)	-90.99
CC(=O)N1CC2(CCN(C(=O)c3ccc4c(c3)OCCO4)CC2)C1	65.54
COc1cc(N2C[C@H]3CN(Cc4ccccn4)C[C@H]3C2)ncn1	-37.2
CCc1n[nH]c(C(=O)N2CCCC3(CN(C)C(=O)O3)C2)c1C (stereo unspecified)	51.9
Cc1[nH]nc(CCC(=O)N2CCOC(CCc3ccccc3)C2)c1C (stereo unspecified)	-18.99
COc1cccc(C(=O)N2CCN(C(=O)CCn3ccnc3)CC2)c1	-14.71
Cc1ncc(CN2CCN(C(=O)N(C)C)[C@@H]3CS(=O)(=O)C[C@@H]32)cn1	55.99
Cc1ncsc1CCN(C)Cc1ccc(CO)o1	36.28
Cc1ncsc1CCC(=O)NC1CCN(Cc2cccs2)CC1	26.93

Structure (SMILES)	INHIBITION [%]
Cc1ccccc1C1CCCN1Cc1nc2c(cnn2C)c(=O)[nH]1 (stereo unspecified)	-29.69
COc1ccnc(N2CCN(C(=O)N3CCOCC3)CC2)n1	58.05
COCCN(Cc1cnn(C)c1)C(=O)C1COc2c(cccc2OC)C1 (stereo unspecified)	72.05
CCOCC1c2c(cnn2CC2CC2)CCN1Cc1nccs1 (stereo unspecified)	26.64
CCOCCCC(=O)NS(=O)(=O)c1ccc(C)s1	23.64
COc1ccccc1OCCCc1cncc(C(N)=O)c1	-69.92
C[C@H](c1ccc(F)cc1)n1c(C2CCN(C)CC2)n[nH]c1=O	72.05
O=C(Nc1cc(F)ccc1OCC1CCCO1)NC1CC1 (stereo unspecified)	56.62
O=S(=O)(CC1CCCO1)Nc1cc(Cl)ccc1-n1cccn1 (stereo unspecified)	-69.64
CC(=O)N(C)CC(=O)Nc1ccc(C)cc1OCc1ccccc1	50.03
O=C(NCCn1cccc1)C1CCN(C2CCCCC2)CC1	10.72
Cc1cc(CN2CCC(CNC(=O)c3ccc4[nH]cnc4c3)C2)[nH]n1 (stereo unspecified)	-48.91
OCCN(Cc1ccccc1)Cc1nc(-c2ccc3c(c2)OCO3)no1	-48.83
CCN(Cc1ccncc1)CC1(O)CCN(C(=O)c2cccc(C)c2)C1 (stereo unspecified)	45.73
CC(C)Nc1ncnc2c1CCN(C(=O)[C@H]1CCCO1)CC2	35.89
CCOc1ccccc1CNC(=O)N1CCC(n2cncn2)CC1	-111.08
Cc1noc(C)c1-c1cccc(CC2CCN(C(=O)c3cc[nH]n3)C2)n1 (stereo unspecified)	-8.23
Cc1ccc(OCC(=O)NC2CCN(S(C)(=O)=O)CC2)cc1	30.88
Cc1ccsc1-c1nccn1CCN1CCCCC1CO (stereo unspecified)	-12.08
CCn1nc(C)c2ncnc(N(C)C)c21	-47.86
Cc1cc(OCC(=O)N2CCCC(c3ccn[nH]3)C2)no1 (stereo unspecified)	24.31
Nc1ncnc2nc(C3CCN(C(=O)Cc4ccccc4)C3)ccc12 (stereo unspecified)	-7.22

Structure (SMILES)	INHIBITION [%]
NS(=O)(=O)c1ccc(F)c(C(=O)NCCSc2ccccn2)c1	32.97
CC(C)c1nsc(NC2CCOC3(CCCC3)C2)n1 (stereo unspecified)	30.06
COc1cccc(-n2c(C)cc(C(=O)NCCCC(N)=O)c2C)c1	30.29
CC(C)c1cc(C2CCCN2C(=O)c2cn3ccsc3n2)no1 (stereo unspecified)	-46.68
Cc1ccc2c(c1)C(=O)NCC1(CCN(C(=O)c3csc(C)c3)CC1)O2	38.75
Cc1nc(CNC2CCN(Cc3ccccc3)C2)sc1C (stereo unspecified)	36.28
C[C@@H]1CN(Cc2ccccc2)CCN1C(=O)NCc1nccs1	14.83
CC(C)NC(=O)N1Cc2nccn2CC(CN2CCCC2)C1 (stereo unspecified)	2.5
CN(C)C(C(=O)N1CC(Oc2ccccc2F)C1)c1ccccc1F (stereo unspecified)	19.07
N#Cc1ccc(N2CCCC3(CCC(=O)N3CC3CC3)CC2)nc1 (stereo unspecified)	-16.78
Cc1nccc([C@@H]2C[C@@H]3CCN(S(C)(=O)=O)C[C@H]3O2)n1	26.65
Cc1ncc2c(n1)CN(CC(=O)Nc1cccnc1)CC2	51.94
Cc1ccc(CN2C[C@H](OCC3CCN(C)CC3)[C@H]3COC[C@H]32)o1	-14.64
Cc1cc(N2CCCC2c2cc(Nc3cnccn3)nc(C)n2)ncn1 (stereo unspecified)	43.23
CN(C)C(=O)CN1CCC2(C1)CN(CC1CCOC1)C2 (stereo unspecified)	-54.01
CCc1cc2c(N3CCCC(c4cc(C(N)=O)[nH]n4)C3)ncnc2s1 (stereo unspecified)	-126.83
CN(C)C(C(=O)N1CCC(CCO)CC1)c1ccccc1F (stereo unspecified)	57.34
Cc1ccc(-c2noc([C@H](N)CC(C)C)n2)nn1	24.55
Cc1cccc(CN2CCC3(CCC(C(=O)N(C)C)O3)CC2)n1 (stereo unspecified)	58.4
O=C(c1ccccc1)N1C[C@H]2CC[C@@H](C1)N(S(=O)(=O)c1cccnc1)C2	-23.58
COc1ccc(C(C)NC(=O)NCCCn2cncn2)cc1F (stereo unspecified)	-40.52
CCOc1ccc(OCCN2CCC(N3CCNC3=O)CC2)cc1	12.81

Structure (SMILES)	INHIBITION [%]
COc1c[nH]c(C(=O)N2CCN(c3ccc(Cl)cc3)CC2)cc1=O	5.28
CN(Cc1ccccn1)C(=O)[C@]12COC[C@H]1CN(Cc1cnn(C)c1)C2	0.3
CC(C)NC(=O)O[C@H]1COCCN(c2nc3ccccc3s2)C1	41.93
CCCNC(c1cccnc1)c1ccc(F)c(C)c1 (stereo unspecified)	62.36
Cc1nc(C2CCCN2C(=O)c2cc3c(s2)CCC3)no1 (stereo unspecified)	16.89
CS(=O)(=O)N1CCC[C@H]1c1ncnn1-c1ccc2c(c1)OCO2	-13.17
CC(=O)N(C)CC(=O)NC1(c2ccc(Cl)c(Cl)c2)CC1	23.45
Cc1nccc([C@H]2C[C@@H]3CCN(S(=O)(=O)N(C)C)C[C@H]3O2)n1	21.33
CCC(CNC(=O)Cc1c(C)noc1C)N1CCCC1 (stereo unspecified)	-15.63
CN1CCC(N(C)CCC(=O)N2CCC(Oc3ccc(Cl)cc3)CC2)C1 (stereo unspecified)	8.75
O=S(=O)(NCC1(c2cccs2)CCOCC1)c1cccnc1	-0.59
CCc1nc(CN2CCN(C(=O)c3cc(C)nn3C)CC2)cs1	53.98
COc1ccc(C[C@H]2CN(C(=O)c3cscn3)CC[C@@H]2OC)cc1	-6.39
CCn1nc(CC(C)C)cc1C(=O)NCC(F)(F)F	1.04
COCCS(=O)(=O)c1ncc(CN(C)C)n1Cc1ccccc1	29.41
O=C(NCc1cccnc1N1CCCC(O)C1)c1ccc2[nH]nnc2c1 (stereo unspecified)	33.13
Cc1cc(C)nc(N2CCC(c3cc(CCO)[nH]n3)C2)n1 (stereo unspecified)	-92.86
Cn1ccnc1CN(Cc1ccccn1)Cc1ccccc1Cl	-8.33
O=C(Nc1ccc(N2CCOCC2)nc1)N1CCc2sccc2C1	57.59
Cc1nc(C(=O)N2CCN(c3ccc(Cl)c(Cl)c3)CC2)cs1	23.19
COCc1cccc(C(=O)N2CCCN(C(=O)OCC(C)C)CC2)c1	29.19
CCc1cnc(C)nc1N(C)CCCc1cnn(C)c1	-32.88

Structure (SMILES)	INHIBITION [%]
CCc1ccc(CN2CCc3[nH]nc(C(=O)N4CCNC(=O)C4)c3C2)o1	-15.83
CC(C)(C)n1cc(C(=O)O)c(-c2ccc(F)cc2F)n1	52.98
Cn1cc(C2CCCN2C(=O)COCCOc2ccccc2)cn1 (stereo unspecified)	-24.75
Cc1nc(CCCNC(=O)C2CC(=O)N(C(C)(C)C)C2)sc1C (stereo unspecified)	13.87
Cc1cn2nc(N3CCCC3C(=O)N3CCN(C)CC3)sc2n1 (stereo unspecified)	7.67
COc1c(C2CCCN2CC(=O)N(C)Cc2ccco2)c(C)nn1C (stereo unspecified)	5.39
CCC1CCCCN1Cc1nc2c(cnn2C)c(=O)[nH]1 (stereo unspecified)	-31.57
O=c1ccc2c(n1Cc1ccncc1)CCN(Cc1ccoc1)CC2	50.91
CN(C)CCNC(=O)c1cnc2c(c1)nc(-c1ccccc1Cl)n2C	-1.73
O=C(Nc1cccc2c1CCCC2)c1cccnc1N1CCCNCC1	65.7
CCOc1ccccc1NC(=O)N(CCO)Cc1ccsc1	38.66
Cc1cc(C2CCCN(S(=O)(=O)c3cn[nH]c3)C2)ccn1 (stereo unspecified)	49.07
CC1(C)CCN(S(=O)(=O)N2CCCC(c3cccc(C(=O)O)c3)C2)CC1 (stereo unspecified)	19.04
CCC(C)N(Cc1ccsc1)C(=O)c1ccc2[nH]nnc2c1 (stereo unspecified)	38.24
NC(=O)CC1CCN(C(=O)NCCc2ccc(Cl)s2)CC1	15.47
CCS(=O)(=O)N1Cc2ncn(CC3CC3)c2C(COC)C1 (stereo unspecified)	26.19
COCCC(=O)Nc1cnn(COc2ccc(F)cc2Cl)c1	-17.37
COc1c(C2CCCN2C(=O)c2cc(C)on2)c(C)nn1C (stereo unspecified)	51.94
